{"source": "PubChem BioAssay (NCATS)", "note": "Results filed as inconclusive are left out. The source made the active and inactive calls. Calls follow the shape of the dose curve; as a rule, active = well fitted activation curve with a large enough effect in the main read-out, with a control signal flat (not every such curve was filed as active); inconclusive = small, poorly fitted or top-dose-only effect, or effect the other way, or a change in a side signal; inactive = flat fitted curve, though single readings scatter.", "data": [{"target": "3',5'-cyclic-AMP phosphodiesterase 4B (Homo sapiens) (UniProt Q07343)", "sequence (Q07343 whole entry, looked up)": "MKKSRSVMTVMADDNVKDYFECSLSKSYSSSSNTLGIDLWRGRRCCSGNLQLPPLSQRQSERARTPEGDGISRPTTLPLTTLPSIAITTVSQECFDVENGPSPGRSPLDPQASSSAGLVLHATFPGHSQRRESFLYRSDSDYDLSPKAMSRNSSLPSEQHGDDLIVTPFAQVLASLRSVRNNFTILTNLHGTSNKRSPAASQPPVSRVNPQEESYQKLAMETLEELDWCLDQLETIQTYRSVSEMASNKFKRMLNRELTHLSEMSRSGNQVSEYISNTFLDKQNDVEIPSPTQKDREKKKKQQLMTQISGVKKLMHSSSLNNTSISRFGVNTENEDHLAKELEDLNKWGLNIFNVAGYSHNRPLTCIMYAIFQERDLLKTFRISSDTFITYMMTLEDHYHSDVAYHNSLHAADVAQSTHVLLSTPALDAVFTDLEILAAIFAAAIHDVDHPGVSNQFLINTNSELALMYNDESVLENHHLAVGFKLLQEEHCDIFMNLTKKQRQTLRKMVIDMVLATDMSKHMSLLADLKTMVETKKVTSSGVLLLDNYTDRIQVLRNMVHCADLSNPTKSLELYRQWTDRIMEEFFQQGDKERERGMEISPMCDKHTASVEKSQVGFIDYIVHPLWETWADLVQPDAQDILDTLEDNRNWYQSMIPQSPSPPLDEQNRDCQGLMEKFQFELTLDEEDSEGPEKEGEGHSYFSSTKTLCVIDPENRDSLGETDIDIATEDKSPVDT", "assay": "qHTS Assay for Inhibitors of PDE-IV (AID 607); also: % of control where 0% means no effect", "conditions": "HEK293 ACTOne CNG channel cells, membrane potential fluorescence; series mostly up to 22.9 µM; activation (PDE inhibition): at the top concentration", "text": "NIH Chemical Genomics Center [NCGC]\nNIH Molecular Libraries Screening Centers Network [MLSCN]\nThe cyclic nucleotide phosphodiesterases (PDEs) are proteins that catalyze hydrolysis of 3', 5'-cyclic nucleotides, such as cyclic adenosine monophosphate (cAMP) and cyclic guanosine monophosphate (cGMP), to their corresponding 5'-nucleotide monophosphates. These enzymes play an important role in controlling cellular concentrations of cyclic nucleotides and have a central role in a variety of intracellular signaling events. cAMP PDEs are emerging as a promising class of drug targets in asthma and cardiovascular disease therapeutic areas.\nThere are no commercially available cell-based screening assays for PDE inhibitors: currently biochemical assays are done using pure substrates (cAMP or cGMP) and purified recombinant PDE enzymes. As with other biochemical screens on intracellular targets, false positives and false negatives may result from issues involving cell membrane permeability, cellular metabolism, and the like.\nHere we report the development of a cell-based screening assay for cAMP phosphodiesterase (PDE) inhibitors. The assay is based on the BD ACTOne# technology (BD Biosciences) which utilizes a modified cyclic nucleotide-gated channel (CNG) to monitor intracellular cAMP changes in live cells. The CNG channel is localized on the plasma membrane, and opens when the intracellular cAMP level increases, resulting in ion flux and cell membrane depolarization. The influx of cations through the CNG channel can be quantified using membrane potential (MP) dyes. We modified the BD ACTOne technology to allow the detection of PDE inhibitors, and performed an inhibitor screen for PDE-IV, which is expressed endogenously in HEK293 cells. We optimized this assay in homogeneous 1536-well plate assay format for high throughput screening.\nNCGC Assay Protocol Summary:\nThe medium contained 10% FBS (Invitrogen), 2 mM L-glutamine, and 250 ug/ml G418 (Cellgro) and 1 ug/ml puromycin (Clontech). ACTOneTM parental cells (BD Biosciences) were maintained in the same medium without puromycin.\nThe activity of the CNG channel was measured by BD ACTOneTM membrane potential dye kit (BD Biosciences). Forskolin, a positive control for cAMP activation and RO 20-1724, a PDE inhibitor, were both purchased from Sigma and solublized in DMSO.\nSequence,Parameter,Value,Description\n1,Reagent,3 uL,1000 cells/well 1536 TC treated Black plate\n3,Compound,0.5 uL,Kalypsys dispense RO 20-1724 100 uM final [A]\n4,Reagent,3 uL,BD membrane potential dye\n6,Compound,23 nL,Final concentration was 0.7nM to 22.9uM\n8,Detector,EX 535 / EM 590 [B],Envision\nFootnotes: [A] The stock 2 mM RO 20-1724 PDE inhibitor was made in 10 % DMSO. Parental cell line received 10 uM forskolin + 100 uM RO. [B] Envsion settings: Bottom Excitation 535/20 nm top emission 590/20, gain of 150 and 5 flashes per well.\nKeywords: PDE, PDE-IV, cytotoxicity, flourescence, MLSMR, MLSCN, NIH Roadmap, qHTS, NCGC", "values": [{"smiles": "O=C(c1ccncc1)N1CCC2(CC1)CN(C(c1ccccc1)c1ccccc1)C2", "activation (PDE inhibition)": "3.82% (inactive)"}, {"smiles": "Cn1c(=O)c(-c2cccc(C#N)c2)nc2cnc(Oc3ccccc3)nc21", "activation (PDE inhibition)": "-2.25% (inactive)"}, {"smiles": "CN(C)Cc1ccccc1-c1cc(NC2CC2)ncn1", "activation (PDE inhibition)": "0.0287% (inactive)"}, {"smiles": "COc1ncc2nc(-c3ccccc3)c(=O)n(C)c2n1", "activation (PDE inhibition)": "1.93% (inactive)"}, {"smiles": "c1csc(CNc2ncnc3ccc(-c4ccoc4)cc23)c1", "activation (PDE inhibition)": "27.3% (inactive)"}, {"smiles": "Cn1cccc1C(=O)N1CCC[C@@]2(CCN(c3ccccc3)C2)C1", "activation (PDE inhibition)": "15.5% (inactive)"}, {"smiles": "COc1ccc(-n2c(=O)cnc3cnc(N4CCN(C)CC4)nc32)cc1", "activation (PDE inhibition)": "-5.76% (inactive)"}, {"smiles": "COCCNc1ncnc2ccc(-c3ccoc3)cc12", "activation (PDE inhibition)": "11.4% (inactive)"}, {"smiles": "Cc1noc(C)c1C(=O)N1CCC[C@@]2(CCN(Cc3ccccc3)C2)C1", "activation (PDE inhibition)": "11.8% (inactive)"}, {"smiles": "Cc1noc(C)c1C(=O)N1CCC2(CCN(C(=O)Nc3ccccc3)CC2)CC1", "activation (PDE inhibition)": "2.99% (inactive)"}, {"smiles": "COc1ccc(NC(=O)N2CC3(CCN(C(=O)c4ccco4)CC3)C2)cc1", "activation (PDE inhibition)": "-1.25% (inactive)"}, {"smiles": "CC(=O)N1CCC2(CC1)CN(C(c1ccccc1)c1ccccc1)C2", "activation (PDE inhibition)": "-6.27% (inactive)"}, {"smiles": "O=C(c1csnn1)N1CCC[C@@]2(CCN(c3ncccn3)C2)C1", "activation (PDE inhibition)": "12.7% (inactive)"}, {"smiles": "O=C(c1cnccn1)N1CCC2(CC1)CN(c1ccncc1)C2", "activation (PDE inhibition)": "-7.03% (inactive)"}, {"smiles": "Cc1ccccc1-c1nc(N2CCNCC2)c2ccccc2n1", "activation (PDE inhibition)": "0.375% (inactive)"}, {"smiles": "COc1ncc2nc(-c3cc(F)cc(F)c3)c(=O)n(-c3ccccc3)c2n1", "activation (PDE inhibition)": "-17% (inactive)"}, {"smiles": "CN1CCN(c2ncc3nc(-c4cc(F)cc(F)c4)c(=O)n(C)c3n2)CC1", "activation (PDE inhibition)": "12% (inactive)"}, {"smiles": "COCCNc1ccnc(-c2ccccc2CN(C)C)n1", "activation (PDE inhibition)": "-5.94% (inactive)"}, {"smiles": "Cc1noc(C)c1-c1cc(NCc2cccs2)ncn1", "activation (PDE inhibition)": "28.9% (inactive)"}, {"smiles": "O=C(Nc1ccccc1)N1CC[C@@]2(CCCN(C(=O)c3ccco3)C2)C1", "activation (PDE inhibition)": "7.18% (inactive)"}, {"smiles": "Cn1c(=O)c(-c2cccs2)nc2cnc(N3CCOCC3)nc21", "activation (PDE inhibition)": "-8.17% (inactive)"}, {"smiles": "COc1ccc(NC(=O)N2CC[C@@]3(CCCN(C(=O)c4csnn4)C3)C2)cc1", "activation (PDE inhibition)": "9.17% (inactive)"}, {"smiles": "Cc1noc(C)c1-c1cc(N(C)C)ncn1", "activation (PDE inhibition)": "7.49% (inactive)"}, {"smiles": "COC(=O)N1CCC[C@@]2(CCN(c3ccccn3)C2)C1", "activation (PDE inhibition)": "10.4% (inactive)"}, {"smiles": "O=C(c1cc(C(F)(F)F)cc(C(F)(F)F)c1)N1CCC[C@@]2(CCN(Cc3ccncc3)C2)C1", "activation (PDE inhibition)": "3.78% (inactive)"}, {"smiles": "COc1cccc(-c2cncnc2N(C)Cc2ccco2)c1", "activation (PDE inhibition)": "2.35% (inactive)"}, {"smiles": "CNc1ncncc1-c1ccccc1OC", "activation (PDE inhibition)": "14.5% (inactive)"}, {"smiles": "O=C(c1csnn1)N1CCC2(CC1)CN(c1ccccn1)C2", "activation (PDE inhibition)": "21.9% (inactive)"}, {"smiles": "CC(=O)N1CCC2(CCCN(c3ccccn3)C2)CC1", "activation (PDE inhibition)": "13% (inactive)"}, {"smiles": "COCC(=O)N1CCC2(CC1)CCN(C(=O)Nc1ccc(OC)cc1)CC2", "activation (PDE inhibition)": "11% (inactive)"}, {"smiles": "COc1ccc(NC(=O)N2CC[C@@]3(CCCNC3)C2)cc1", "activation (PDE inhibition)": "9.86% (inactive)"}, {"smiles": "CS(=O)(=O)N1CCC2(CCCN(C(=O)Nc3cccc(C#N)c3)C2)CC1", "activation (PDE inhibition)": "8.87% (inactive)"}, {"smiles": "COCC(=O)N1CCC2(CCCN(C(=O)Nc3cccc(F)c3)C2)CC1", "activation (PDE inhibition)": "3.72% (inactive)"}, {"smiles": "COc1ccccc1CN1CCCC2(CCNCC2)C1", "activation (PDE inhibition)": "16.9% (inactive)"}, {"smiles": "Cc1cnc(CNc2ccnc(-c3ccccc3C(F)(F)F)n2)cn1", "activation (PDE inhibition)": "9.17% (inactive)"}, {"smiles": "c1cncc(CNc2ncnc3ccc(-c4cccnc4)cc23)c1", "activation (PDE inhibition)": "-0.886% (inactive)"}, {"smiles": "COCCNc1cc(-c2ccccc2CN(C)C)ncn1", "activation (PDE inhibition)": "6.6% (inactive)"}, {"smiles": "O=C(c1ccncc1)N1CCC2(CC1)CN(c1cccc(-c3ccccc3)c1)C2", "activation (PDE inhibition)": "-17.4% (inactive)"}, {"smiles": "Cc1noc(C)c1-c1cc(NC2CCNCC2)ncn1", "activation (PDE inhibition)": "-0.187% (inactive)"}, {"smiles": "Cc1cnc(CNc2ncncc2-c2cccnc2)cn1", "activation (PDE inhibition)": "-0.0703% (inactive)"}]}]}
